Test results taken from PubChem BioAssay AID1159580 (chemical genetic matrix, 2015).
Among all 5,500 compounds or so, about 2,000 (36%) were called active. Not shown: some 18% with an inconclusive outcome. Cut-off read from the data, not from the text of the source: active = normalized growth mostly below about 0.91 (no sharp cut-off); inconclusive = no clear call, values can overlap the other calls; inactive = mostly above about 0.92. The list shows a part of the results.

Test: chemical genetic growth profiling, strain panel (AID 1159580);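 note: tested at 20 µM; growth read once vehicle control cultures reached saturation at 30 °C; 1 = growth at the plate median or of vehicle wells; lower values mean less growth of the strain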
Conditions: growth OD

Measured: normalized growth

O=C(O)COc1ccc(Cl)cc1Cl
inactive: S. cerevisiae deletion strains, locus YJR043C, strain POL32, stronger effect = lower value 1.02 | S. cerevisiae deletion strains, locus YJR075W, strain HOC1, stronger effect = lower value 1.02 | S. cerevisiae deletion strains, locus YKL009W, strain mrt4, stronger effect = lower value 1.04 | S. cerevisiae deletion strains, locus YKL068W, stronger effect = lower value 1.01 | S. cerevisiae deletion strains, locus YKL085W, strain MDH1 (second series), stronger effect = lower value 1.01 | S. cerevisiae deletion strains, locus YKL085W, strain MDH1, stronger effect = lower value 1.01 | S. cerevisiae deletion strains, locus YKL160W, strain elf1, stronger effect = lower value 0.996 | S. cerevisiae deletion strains, locus YKL190W, strain CNB1, stronger effect = lower value 1.02 | S. cerevisiae deletion strains, locus YKR001C, strain vps1, stronger effect = lower value 1.04 | S. cerevisiae deletion strains, locus YKR026C, strain gcn3, stronger effect = lower value 0.988 | S. cerevisiae deletion strains, locus YKR091W, strain srl3, stronger effect = lower value 0.999 | S. cerevisiae deletion strains, locus YLL001W, strain dnm1, stronger effect = lower value 1 | S. cerevisiae deletion strains, locus YLL026W, stronger effect = lower value 0.988 | S. cerevisiae deletion strains, locus YLL041C, strain sdh2, stronger effect = lower value 0.995 | S. cerevisiae deletion strains, locus YLR027C, strain aat2, stronger effect = lower value 0.993 | S. cerevisiae deletion strains, locus YLR039C, strain RIC1, stronger effect = lower value 1.04 | S. cerevisiae deletion strains, locus YLR058C, strain SHM2, stronger effect = lower value 1.01 | S. cerevisiae deletion strains, locus YLR102C, strain apc9, stronger effect = lower value 1.03 | S. cerevisiae deletion strains, locus YLR221C, strain rsa3, stronger effect = lower value 0.989 | S. cerevisiae deletion strains, locus YLR258W, strain gsy2, stronger effect = lower value 0.994 | S. cerevisiae deletion strains, locus YLR262C, strain YPT6 (second series), stronger effect = lower value 0.996 | S. cerevisiae deletion strains, locus YLR262C, strain YPT6, stronger effect = lower value 1.08 | S. cerevisiae deletion strains, locus YLR268W, strain sec22, stronger effect = lower value 1.02 | S. cerevisiae deletion strains, locus YLR320W, strain mms22, stronger effect = lower value 0.991 | S. cerevisiae deletion strains, locus YLR330W, strain CHS5, stronger effect = lower value 1.01 | S. cerevisiae deletion strains, locus YLR342W, strain FKS1 (second series), stronger effect = lower value 1.03 | S. cerevisiae deletion strains, locus YLR342W, strain FKS1, stronger effect = lower value 1 | S. cerevisiae deletion strains, locus YLR357W, strain rsc2, stronger effect = lower value 0.989 | S. cerevisiae deletion strains, locus YLR370C, strain arc18, stronger effect = lower value 0.994 | S. cerevisiae deletion strains, locus YLR371W, strain rom2, stronger effect = lower value 1.03 | S. cerevisiae deletion strains, locus YLR384C, strain iki3, stronger effect = lower value 0.997 | S. cerevisiae deletion strains, locus YLR418C, strain cdc73, stronger effect = lower value 1.06 | S. cerevisiae deletion strains, locus YML016C, strain PPZ1, stronger effect = lower value 1.01 | S. cerevisiae deletion strains, locus YML032C, strain rad52, stronger effect = lower value 1.04 | S. cerevisiae deletion strains, locus YML120C, strain ndi1, stronger effect = lower value 0.989 | S. cerevisiae deletion strains, locus YML124C, strain tub3, stronger effect = lower value 1.02 | S. cerevisiae deletion strains, locus YMR058W, strain fet3, stronger effect = lower value 0.999 | S. cerevisiae deletion strains, locus YMR078C, strain ctf18, stronger effect = lower value 1.02 | S. cerevisiae deletion strains, locus YMR125W, strain sto1, stronger effect = lower value 0.993 | S. cerevisiae deletion strains, locus YMR129W, stronger effect = lower value 0.996 | S. cerevisiae deletion strains, locus YMR205C, strain PFK2, stronger effect = lower value 0.984 | S. cerevisiae deletion strains, locus YMR223W, strain ubp8, stronger effect = lower value 1.03 | S. cerevisiae deletion strains, locus YMR231W, strain pep5, stronger effect = lower value 0.992 | S. cerevisiae deletion strains, locus YMR263W, strain SAP30, stronger effect = lower value 1.01 | S. cerevisiae deletion strains, locus YMR307W, strain GAS1, stronger effect = lower value 1.04 | S. cerevisiae deletion strains, locus YNL067W, strain RPL9B, stronger effect = lower value 1.02 | S. cerevisiae deletion strains, locus YNL071W, strain lat1, stronger effect = lower value 1.01 | S. cerevisiae deletion strains, locus YNL128W, strain TEP1, stronger effect = lower value 1.02 | S. cerevisiae deletion strains, locus YNL153C, strain GIM3, stronger effect = lower value 0.993 | S. cerevisiae deletion strains, locus YNL209W, strain ssb2, stronger effect = lower value 1 | S. cerevisiae deletion strains, locus YNL233W, strain BNI4, stronger effect = lower value 1.03 | S. cerevisiae deletion strains, locus YNL248C, strain rpa49, stronger effect = lower value 0.989 | S. cerevisiae deletion strains, locus YNL250W, strain rad50, stronger effect = lower value 1.02 | S. cerevisiae deletion strains, locus YNL271C, strain bni1, stronger effect = lower value 1.02 | S. cerevisiae deletion strains, locus YNL298W, strain CLA4, stronger effect = lower value 1.04 | S. cerevisiae deletion strains, locus YNL307C, strain MCK1, stronger effect = lower value 1.03 | S. cerevisiae deletion strains, locus YNL322C, strain KRE1 (second series), stronger effect = lower value 0.994 | S. cerevisiae deletion strains, locus YNL322C, strain KRE1, stronger effect = lower value 1.01 | S. cerevisiae deletion strains, locus YNR049C, strain mso1, stronger effect = lower value 0.993 | S. cerevisiae deletion strains, locus YNR052C, strain pop2, stronger effect = lower value 1.03 | S. cerevisiae deletion strains, locus YOL006C, strain TOP1, stronger effect = lower value 1.08 | S. cerevisiae deletion strains, locus YOL012C, strain htz1 1.3 | S. cerevisiae deletion strains, locus YOL147C, strain pex11, stronger effect = lower value 1.02 | S. cerevisiae deletion strains, locus YOR001W, strain rrp6, stronger effect = lower value 0.993 | S. cerevisiae deletion strains, locus YOR061W, strain CKA2, stronger effect = lower value 1.01 | S. cerevisiae deletion strains, locus YOR069W, strain VPS5, stronger effect = lower value 1.01 | S. cerevisiae deletion strains, locus YOR070C, strain gyp1, stronger effect = lower value 1 | S. cerevisiae deletion strains, locus YOR080W, strain dia2, stronger effect = lower value 0.996 | S. cerevisiae deletion strains, locus YOR083W, strain WHI5, stronger effect = lower value 0.998 | S. cerevisiae deletion strains, locus YOR106W, strain vam3, stronger effect = lower value 0.994 | S. cerevisiae deletion strains, locus YOR136W, strain idh2, stronger effect = lower value 1.02 | S. cerevisiae deletion strains, locus YOR144C, strain elg1, stronger effect = lower value 1.02 | S. cerevisiae deletion strains, locus YOR184W, strain ser1, stronger effect = lower value 1.03 | S. cerevisiae deletion strains, locus YOR265W, strain rbl2, stronger effect = lower value 0.992 | S. cerevisiae deletion strains, locus YOR270C, strain vph1, stronger effect = lower value 1.01 | S. cerevisiae deletion strains, locus YOR290C, strain snf2, stronger effect = lower value 1 | S. cerevisiae deletion strains, locus YOR316C, strain cot1, stronger effect = lower value 1.03 | S. cerevisiae deletion strains, locus YPL051W, strain arl3, stronger effect = lower value 0.993 | S. cerevisiae deletion strains, locus YPL055C, strain LGE1, stronger effect = lower value 1.03 | S. cerevisiae deletion strains, locus YPL078C, strain atp4, stronger effect = lower value 0.999 | S. cerevisiae deletion strains, locus YPL106C, strain sse1, stronger effect = lower value 0.983 | S. cerevisiae deletion strains, locus YPL240C, strain hsp82, stronger effect = lower value 0.993 | S. cerevisiae deletion strains, locus YPL241C, strain CIN2, stronger effect = lower value 1.01 | S. cerevisiae deletion strains, locus YPR119W, strain clb2, stronger effect = lower value 1.01 | S. cerevisiae deletion strains, locus YPR141C, strain kar3, stronger effect = lower value 1.03 | S. cerevisiae deletion strains, locus YPR163C, strain tif3, stronger effect = lower value 1.02 | S. cerevisiae deletion strains, locus YPR167C, strain met16, stronger effect = lower value 1.03 | S. cerevisiae deletion strains, strain wtn01, stronger effect = lower value 1.02 | S. cerevisiae strains, strain wild type, stronger effect = lower value 1.01
